# Data published in article PMC7862700, “An all-to-all approach to the identification of sequence-specific readers for epigenetic DNA modifications on cytosine”.
# Tests used:
# Test in all cases: DAPPL (digital affinity profiling via proximity ligation, sequencing); 10 mM Tris-HCl pH 7.5, 50 mM NaCl, 1 mM DTT, 4% glycerol, room temperature, 30 min; GST-TFs on glutathione beads, 16-mer random dsDNA library, 0.1% formaldehyde crosslink after washing; high values mean tight binding
# Conditions in all cases: protein: recombinant; tags: N-terminal GST; dsDNA, one strand shown
# ELK1 = biological target: T1, ELK1 (Homo sapiens, UniProt P19419 1-428)
# T1 sequence: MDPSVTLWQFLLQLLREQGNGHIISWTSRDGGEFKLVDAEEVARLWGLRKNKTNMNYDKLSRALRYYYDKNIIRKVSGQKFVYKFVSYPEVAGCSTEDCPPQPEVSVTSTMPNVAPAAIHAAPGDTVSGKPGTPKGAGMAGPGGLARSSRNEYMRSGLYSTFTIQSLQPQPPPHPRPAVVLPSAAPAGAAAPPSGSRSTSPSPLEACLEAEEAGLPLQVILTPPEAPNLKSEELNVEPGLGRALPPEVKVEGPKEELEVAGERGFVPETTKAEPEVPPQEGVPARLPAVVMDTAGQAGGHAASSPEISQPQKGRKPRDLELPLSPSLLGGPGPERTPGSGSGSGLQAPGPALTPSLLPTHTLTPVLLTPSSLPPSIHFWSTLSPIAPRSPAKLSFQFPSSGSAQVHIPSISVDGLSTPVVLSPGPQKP
# In short: (§1)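 Yeast served to express human transcription factors as GST fusions, which were then captured on glutathione beads and labelled with DNA barcodes. Pooled with a tag-only sample, they were incubated with 200 nmole of a 16-mer random double-stranded DNA library for 30 min at room temperature in Tris/NaCl/DTT/glycerol buffer, washed, crosslinked with 0.1% formaldehyde, ligated by proximity, amplified by PCR and sequenced. Dividing each hexamer's read frequency for a factor by its frequency for the tag-only sample gives the binding signal.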
# GABPA = biological target: T2, GABPA (Homo sapiens, UniProt Q06546 1-454)
# T2 sequence: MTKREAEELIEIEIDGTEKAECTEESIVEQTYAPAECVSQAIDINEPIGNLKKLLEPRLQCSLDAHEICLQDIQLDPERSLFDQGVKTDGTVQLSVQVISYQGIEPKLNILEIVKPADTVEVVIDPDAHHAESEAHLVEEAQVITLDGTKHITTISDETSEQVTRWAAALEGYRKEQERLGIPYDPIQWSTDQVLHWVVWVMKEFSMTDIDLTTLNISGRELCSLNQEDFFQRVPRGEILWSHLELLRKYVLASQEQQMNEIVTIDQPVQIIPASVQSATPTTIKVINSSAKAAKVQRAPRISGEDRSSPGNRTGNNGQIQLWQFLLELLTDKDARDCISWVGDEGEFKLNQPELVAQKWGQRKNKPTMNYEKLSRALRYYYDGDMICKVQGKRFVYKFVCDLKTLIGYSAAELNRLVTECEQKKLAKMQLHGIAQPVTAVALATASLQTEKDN
# In short: as §1
# ERG = biological target: T3, ERG (Homo sapiens, UniProt P11308 1-479)
# T3 sequence: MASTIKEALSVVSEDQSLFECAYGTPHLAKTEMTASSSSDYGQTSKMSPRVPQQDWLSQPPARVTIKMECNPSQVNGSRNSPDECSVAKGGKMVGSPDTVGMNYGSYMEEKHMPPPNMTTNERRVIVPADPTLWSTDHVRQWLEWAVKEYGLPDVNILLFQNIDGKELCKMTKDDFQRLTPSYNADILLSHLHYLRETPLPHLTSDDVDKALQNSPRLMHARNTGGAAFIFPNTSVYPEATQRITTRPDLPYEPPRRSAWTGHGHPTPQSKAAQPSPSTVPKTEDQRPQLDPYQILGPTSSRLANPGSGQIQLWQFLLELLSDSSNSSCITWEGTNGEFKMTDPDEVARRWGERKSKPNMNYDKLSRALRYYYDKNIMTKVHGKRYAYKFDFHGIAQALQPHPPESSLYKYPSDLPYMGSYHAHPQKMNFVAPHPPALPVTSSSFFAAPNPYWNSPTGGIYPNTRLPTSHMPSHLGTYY
# In short: as §1
# ELF1 = ELF1 (Homo sapiens, UniProt P32519 1-619)
# ELF1, sequence (P32519 whole entry): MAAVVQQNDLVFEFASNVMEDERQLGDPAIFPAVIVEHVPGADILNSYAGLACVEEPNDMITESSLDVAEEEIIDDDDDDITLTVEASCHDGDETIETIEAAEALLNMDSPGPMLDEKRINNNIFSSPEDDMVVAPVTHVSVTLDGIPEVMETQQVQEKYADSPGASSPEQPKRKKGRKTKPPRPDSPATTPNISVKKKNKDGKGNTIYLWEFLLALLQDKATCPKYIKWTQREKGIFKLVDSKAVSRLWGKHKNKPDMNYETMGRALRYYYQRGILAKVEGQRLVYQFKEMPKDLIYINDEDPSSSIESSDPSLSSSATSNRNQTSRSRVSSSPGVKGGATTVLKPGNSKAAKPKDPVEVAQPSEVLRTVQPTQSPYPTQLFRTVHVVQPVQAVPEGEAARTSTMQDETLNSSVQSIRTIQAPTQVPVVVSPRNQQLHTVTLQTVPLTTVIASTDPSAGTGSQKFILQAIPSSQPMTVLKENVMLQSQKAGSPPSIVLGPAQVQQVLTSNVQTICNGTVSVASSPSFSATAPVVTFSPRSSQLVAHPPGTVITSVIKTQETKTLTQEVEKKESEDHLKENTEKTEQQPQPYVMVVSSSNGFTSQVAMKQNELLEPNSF
# In short: as §1
# EHF = biological target: T4, EHF (Homo sapiens, UniProt Q9NZC4 1-300)
# T4 sequence: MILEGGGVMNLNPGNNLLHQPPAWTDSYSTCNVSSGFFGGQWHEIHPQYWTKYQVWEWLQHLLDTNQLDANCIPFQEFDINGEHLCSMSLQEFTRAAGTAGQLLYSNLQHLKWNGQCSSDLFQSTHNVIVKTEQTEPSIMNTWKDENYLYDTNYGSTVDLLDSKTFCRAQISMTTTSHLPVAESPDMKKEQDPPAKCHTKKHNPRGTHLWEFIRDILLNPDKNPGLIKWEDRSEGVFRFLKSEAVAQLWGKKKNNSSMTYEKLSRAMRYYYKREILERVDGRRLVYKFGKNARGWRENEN
# In short: as §1
# SPIB = SPIB (Homo sapiens, UniProt Q01892 1-262)
# SPIB, sequence (Q01892 whole entry): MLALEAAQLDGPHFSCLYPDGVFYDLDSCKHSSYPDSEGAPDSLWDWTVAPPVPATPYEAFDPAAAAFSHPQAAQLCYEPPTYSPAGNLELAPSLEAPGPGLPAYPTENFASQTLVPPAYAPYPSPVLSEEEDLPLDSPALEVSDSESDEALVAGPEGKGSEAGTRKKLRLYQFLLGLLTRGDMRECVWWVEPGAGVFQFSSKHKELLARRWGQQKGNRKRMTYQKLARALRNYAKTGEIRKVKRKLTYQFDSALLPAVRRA
# In short: as §1
# FEV = biological target: T5, FEV (Homo sapiens, UniProt Q99581 1-238)
# T5 sequence: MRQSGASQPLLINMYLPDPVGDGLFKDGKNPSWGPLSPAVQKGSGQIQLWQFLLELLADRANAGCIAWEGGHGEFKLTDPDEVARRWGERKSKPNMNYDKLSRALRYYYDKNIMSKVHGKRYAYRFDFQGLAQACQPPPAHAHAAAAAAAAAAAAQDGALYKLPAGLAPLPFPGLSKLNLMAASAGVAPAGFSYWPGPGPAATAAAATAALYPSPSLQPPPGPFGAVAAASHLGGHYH
# In short: as §1
# ETV5 = ETV5 (Homo sapiens, UniProt P41161 1-510)
# ETV5, sequence (P41161 whole entry): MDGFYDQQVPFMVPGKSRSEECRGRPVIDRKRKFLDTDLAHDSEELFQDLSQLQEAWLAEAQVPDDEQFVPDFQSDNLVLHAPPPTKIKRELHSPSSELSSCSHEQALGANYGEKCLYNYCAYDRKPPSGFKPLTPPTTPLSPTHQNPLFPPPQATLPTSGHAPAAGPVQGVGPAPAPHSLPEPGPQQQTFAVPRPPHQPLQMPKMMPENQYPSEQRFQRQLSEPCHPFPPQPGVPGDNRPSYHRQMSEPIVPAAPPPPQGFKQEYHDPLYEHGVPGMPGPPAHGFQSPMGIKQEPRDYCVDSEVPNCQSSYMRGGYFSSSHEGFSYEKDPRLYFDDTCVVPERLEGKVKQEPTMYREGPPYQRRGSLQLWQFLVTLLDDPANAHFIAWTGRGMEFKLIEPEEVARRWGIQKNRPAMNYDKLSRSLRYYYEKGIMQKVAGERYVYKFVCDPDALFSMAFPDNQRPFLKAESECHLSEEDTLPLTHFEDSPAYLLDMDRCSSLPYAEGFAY
# In short: as §1
# ELF4 = ELF4 (Homo sapiens, UniProt Q99607 1-663)
# ELF4, sequence (Q99607 whole entry): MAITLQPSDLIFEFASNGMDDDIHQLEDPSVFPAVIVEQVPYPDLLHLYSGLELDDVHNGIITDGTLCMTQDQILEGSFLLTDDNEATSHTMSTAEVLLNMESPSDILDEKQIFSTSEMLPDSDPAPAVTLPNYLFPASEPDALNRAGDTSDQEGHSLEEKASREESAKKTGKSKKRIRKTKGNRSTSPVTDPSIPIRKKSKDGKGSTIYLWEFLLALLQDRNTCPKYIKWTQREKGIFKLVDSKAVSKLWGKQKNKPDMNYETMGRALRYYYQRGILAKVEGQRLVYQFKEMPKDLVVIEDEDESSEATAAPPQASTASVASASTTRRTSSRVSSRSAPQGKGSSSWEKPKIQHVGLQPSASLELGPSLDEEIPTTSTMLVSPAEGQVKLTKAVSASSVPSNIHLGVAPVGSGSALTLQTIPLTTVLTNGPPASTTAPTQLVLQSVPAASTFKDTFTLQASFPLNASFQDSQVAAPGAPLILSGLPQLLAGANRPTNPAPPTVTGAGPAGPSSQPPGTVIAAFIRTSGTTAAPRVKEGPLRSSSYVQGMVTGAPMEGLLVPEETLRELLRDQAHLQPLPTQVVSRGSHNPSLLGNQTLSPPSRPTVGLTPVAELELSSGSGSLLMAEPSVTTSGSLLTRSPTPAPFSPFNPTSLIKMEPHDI
# In short: as §1
# ELK4 = biological target: T6, ELK4 (Homo sapiens, UniProt P28324-2 1-405)
# T6 sequence: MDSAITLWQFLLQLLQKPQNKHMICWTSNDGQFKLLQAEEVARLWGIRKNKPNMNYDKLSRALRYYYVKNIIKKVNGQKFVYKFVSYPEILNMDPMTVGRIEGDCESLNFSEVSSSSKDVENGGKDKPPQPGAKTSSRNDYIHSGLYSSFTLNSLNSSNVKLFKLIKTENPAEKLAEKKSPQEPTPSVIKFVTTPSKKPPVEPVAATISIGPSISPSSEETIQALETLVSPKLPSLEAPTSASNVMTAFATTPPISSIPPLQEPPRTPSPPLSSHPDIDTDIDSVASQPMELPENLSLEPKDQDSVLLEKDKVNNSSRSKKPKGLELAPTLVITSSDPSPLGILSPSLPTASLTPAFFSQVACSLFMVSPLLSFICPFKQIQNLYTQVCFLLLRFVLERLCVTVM
# In short: as §1
# ETV2 = biological target: T7, ETV2 (Homo sapiens, UniProt O00321 1-342)
# T7 sequence: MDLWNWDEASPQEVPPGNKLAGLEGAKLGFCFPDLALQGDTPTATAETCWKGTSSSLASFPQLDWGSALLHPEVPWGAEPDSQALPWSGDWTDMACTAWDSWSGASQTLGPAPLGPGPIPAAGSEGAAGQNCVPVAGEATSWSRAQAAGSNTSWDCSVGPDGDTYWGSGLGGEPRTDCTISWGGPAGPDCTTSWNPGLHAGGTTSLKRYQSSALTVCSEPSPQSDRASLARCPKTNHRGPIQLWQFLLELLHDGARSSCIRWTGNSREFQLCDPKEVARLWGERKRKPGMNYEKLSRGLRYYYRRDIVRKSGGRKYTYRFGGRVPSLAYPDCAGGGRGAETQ
# In short: as §1
# ELF3 = biological target: T8, ELF3 (Homo sapiens, UniProt P78545 1-371)
# T8 sequence: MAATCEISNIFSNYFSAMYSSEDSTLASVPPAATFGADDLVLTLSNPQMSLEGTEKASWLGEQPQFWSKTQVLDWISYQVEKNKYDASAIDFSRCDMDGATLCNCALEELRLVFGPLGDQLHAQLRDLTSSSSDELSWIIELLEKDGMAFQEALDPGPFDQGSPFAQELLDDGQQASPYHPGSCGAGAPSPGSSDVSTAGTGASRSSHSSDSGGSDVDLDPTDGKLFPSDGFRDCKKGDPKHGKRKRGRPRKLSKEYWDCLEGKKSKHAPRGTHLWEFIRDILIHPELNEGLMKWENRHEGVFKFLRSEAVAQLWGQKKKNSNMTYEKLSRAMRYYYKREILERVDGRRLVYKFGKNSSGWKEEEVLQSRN
# In short: as §1
# ERF = biological target: T9, ERF (Homo sapiens, UniProt P50548 1-548)
# T9 sequence: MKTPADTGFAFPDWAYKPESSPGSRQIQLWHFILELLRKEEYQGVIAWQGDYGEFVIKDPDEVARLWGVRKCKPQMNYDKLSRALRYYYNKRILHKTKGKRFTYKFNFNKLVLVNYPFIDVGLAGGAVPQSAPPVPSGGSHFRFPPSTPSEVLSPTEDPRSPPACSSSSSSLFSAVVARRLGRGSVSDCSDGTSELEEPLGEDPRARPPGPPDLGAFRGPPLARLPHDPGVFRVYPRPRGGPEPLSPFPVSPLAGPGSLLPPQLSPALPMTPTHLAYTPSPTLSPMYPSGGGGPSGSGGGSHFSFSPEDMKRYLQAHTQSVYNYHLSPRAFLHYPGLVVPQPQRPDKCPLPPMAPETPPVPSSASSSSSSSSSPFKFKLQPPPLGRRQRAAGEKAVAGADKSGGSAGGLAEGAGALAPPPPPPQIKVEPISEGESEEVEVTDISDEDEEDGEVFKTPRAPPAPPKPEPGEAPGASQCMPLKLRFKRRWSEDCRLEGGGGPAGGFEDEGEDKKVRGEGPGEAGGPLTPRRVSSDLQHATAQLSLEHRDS
# In short: as §1
# ETV3L = biological target: T10, ETV3L (Homo sapiens, UniProt Q6ZN32 1-361)
# T10 sequence: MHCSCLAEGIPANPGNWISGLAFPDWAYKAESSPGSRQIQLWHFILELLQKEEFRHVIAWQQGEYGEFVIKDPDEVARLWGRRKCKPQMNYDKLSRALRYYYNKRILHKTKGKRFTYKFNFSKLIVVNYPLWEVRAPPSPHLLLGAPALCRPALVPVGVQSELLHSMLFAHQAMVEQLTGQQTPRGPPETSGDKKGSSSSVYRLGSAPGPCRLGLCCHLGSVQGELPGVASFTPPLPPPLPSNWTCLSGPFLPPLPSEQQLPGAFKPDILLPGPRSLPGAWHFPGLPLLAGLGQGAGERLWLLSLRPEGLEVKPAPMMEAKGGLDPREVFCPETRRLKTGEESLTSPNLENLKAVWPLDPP
# In short: as §1
# ETS2 = biological target: T11, ETS2 (Homo sapiens, UniProt P15036 1-469)
# T11 sequence: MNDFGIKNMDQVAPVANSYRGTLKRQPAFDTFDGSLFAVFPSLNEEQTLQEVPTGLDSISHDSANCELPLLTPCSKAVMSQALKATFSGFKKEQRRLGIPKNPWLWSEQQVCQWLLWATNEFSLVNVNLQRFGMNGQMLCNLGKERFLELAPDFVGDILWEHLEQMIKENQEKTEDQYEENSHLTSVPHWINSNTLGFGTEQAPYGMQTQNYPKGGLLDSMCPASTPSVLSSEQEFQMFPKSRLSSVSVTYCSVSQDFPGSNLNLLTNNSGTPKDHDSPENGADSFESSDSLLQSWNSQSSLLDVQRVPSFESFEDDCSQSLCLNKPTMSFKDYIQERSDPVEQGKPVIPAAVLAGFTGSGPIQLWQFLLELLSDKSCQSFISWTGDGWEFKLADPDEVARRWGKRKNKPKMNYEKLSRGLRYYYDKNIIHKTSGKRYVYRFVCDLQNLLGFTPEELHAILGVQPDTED
# In short: as §1
# SPDEF = biological target: T12, SPDEF (Homo sapiens, UniProt O95238 1-335)
# T12 sequence: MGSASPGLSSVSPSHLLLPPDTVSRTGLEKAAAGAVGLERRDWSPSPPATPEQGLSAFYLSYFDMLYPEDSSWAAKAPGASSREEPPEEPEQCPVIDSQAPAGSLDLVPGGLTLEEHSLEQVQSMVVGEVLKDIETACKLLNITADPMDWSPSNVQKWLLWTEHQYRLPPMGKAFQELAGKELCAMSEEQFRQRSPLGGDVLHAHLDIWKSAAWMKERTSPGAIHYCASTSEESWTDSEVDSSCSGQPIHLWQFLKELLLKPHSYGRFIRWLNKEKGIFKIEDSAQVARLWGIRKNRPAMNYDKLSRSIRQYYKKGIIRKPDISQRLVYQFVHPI
# In short: as §1
# ETV6 = ETV6 (Homo sapiens, UniProt P41212 1-452)
# ETV6, sequence (P41212 whole entry): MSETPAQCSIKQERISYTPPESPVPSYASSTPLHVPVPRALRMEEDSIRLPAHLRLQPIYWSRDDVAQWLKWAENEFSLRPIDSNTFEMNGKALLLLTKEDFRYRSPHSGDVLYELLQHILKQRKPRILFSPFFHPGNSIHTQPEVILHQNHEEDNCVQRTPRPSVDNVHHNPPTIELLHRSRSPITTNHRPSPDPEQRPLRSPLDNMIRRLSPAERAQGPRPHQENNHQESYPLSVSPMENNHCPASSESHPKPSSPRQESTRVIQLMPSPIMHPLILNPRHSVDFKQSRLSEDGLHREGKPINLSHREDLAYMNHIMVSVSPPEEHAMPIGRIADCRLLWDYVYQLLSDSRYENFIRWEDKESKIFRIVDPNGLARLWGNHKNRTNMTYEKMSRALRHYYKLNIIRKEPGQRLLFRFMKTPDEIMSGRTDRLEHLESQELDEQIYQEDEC
# In short: as §1
sequence,measurement,setting,value
GCCCAA,binding signal,ELK1,"1.08 fold enrichment (6-mer frequency, TF over GST control)"
same,binding signal,GABPA,"1.14 fold enrichment (6-mer frequency, TF over GST control)"
same,binding signal,ERG,"1.06 fold enrichment (6-mer frequency, TF over GST control)"
same,binding signal,ELF1,"1.09 fold enrichment (6-mer frequency, TF over GST control)"
same,binding signal,EHF,"1 fold enrichment (6-mer frequency, TF over GST control)"
same,binding signal,SPIB,"1.06 fold enrichment (6-mer frequency, TF over GST control)"
same,binding signal,FEV,"1.11 fold enrichment (6-mer frequency, TF over GST control)"
same,binding signal,ETV5,"1.1 fold enrichment (6-mer frequency, TF over GST control)"
same,binding signal,ELF4,"1.12 fold enrichment (6-mer frequency, TF over GST control)"
same,binding signal,ELK4,"1.07 fold enrichment (6-mer frequency, TF over GST control)"
same,binding signal,ETV2,"1.24 fold enrichment (6-mer frequency, TF over GST control)"
same,binding signal,ELF3,"1.05 fold enrichment (6-mer frequency, TF over GST control)"
same,binding signal,ERF,"1.08 fold enrichment (6-mer frequency, TF over GST control)"
same,binding signal,ETV3L,"1.04 fold enrichment (6-mer frequency, TF over GST control)"
same,binding signal,ETS2,"1.09 fold enrichment (6-mer frequency, TF over GST control)"
same,binding signal,SPDEF,"1.08 fold enrichment (6-mer frequency, TF over GST control)"
same,binding signal,ETV6,"1.02 fold enrichment (6-mer frequency, TF over GST control)"
